# Inconclusive results are not listed. The source made the active and inactive calls. Unless noted, calls follow the shape of the full dose curve.
# Legend:
# [1] = qHTS drug screen for cell cycle checkpoint inhibitors in PARPi-resistant BRCA-mutant ovarian cancer cell lines. (AID 1963452); conditions: PEO1/OlaR viability, CellTiter-Glo luminescence, 96 h, stronger effect = lower value
# How it was run: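 PEO1, PEO4 and PEO1/OlaR ovarian cancer cells, 600 per well, exposed 96 h at 37C to a dilution series. Viability read by CellTiter-Glo luminescence, normalized to DMSO and empty wells; activity summarized as Z-AUC.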
# [2] = qHTS for identification of novel therapeutic agents for treatment of microphthalmiaassociated transcription factor (MiT) renal cell carcinoma (RCC) (AID 1963991); conditions: CellTiter-Glo, 48 h, stronger effect = lower value
# How it was run: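 Three TFE3-fusion RCC lines (UOK109, UOK124, UOK145), 500 cells/well in complete medium, were treated with MIPE 4.0 compounds for 48 hours at 37 C. Viability was by CellTiter-Glo luminescence, normalized to DMSO (100%) and empty wells (0%); curves fitted over 11 concentrations.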
# [3] = qHTS profiling for inhibitors of Plasmodium falciparum proliferation (AID 504749; active = well fitted inhibition curve with a large enough effect; also: potency is read from the fitted curve at half-maximal effect;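 as to activity, negative = inhibition: 0% = DMSO vehicle and full inhibition = artemisinin control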; as to all read-outs here: nearly all actives have a fitted effect of over 60% in size); conditions: P. falciparum in erythrocytes, SYBR Green DNA, 72 h; for activity, negative = inhibition: at 12.8 µM (top of the series)
# How it was run: (§1)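 Readout was DNA-dye fluorescence from lysed cultures, ex 485/em 535 nm. Parasitized red cells had grown 72 h with compound; data scaled between 0.29 uM artemisinin and DMSO wells and corrected using vehicle-only plates.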
# 3D7 = test: as above; conditions: P. falciparum in erythrocytes, SYBR Green DNA, 72 h; series mostly up to 28.7 µM
# How it was run: as §1
# 7G8 = test: as above; conditions: P. falciparum in erythrocytes, SYBR Green DNA, 72 h; series mostly up to 28.7 µM
# How it was run: as §1
# AA1029 = test: as above; conditions: P. falciparum in erythrocytes, SYBR Green DNA, 72 h; series mostly up to 28.7 µM
# How it was run: as §1
# AS120 = test: as above; conditions: P. falciparum in erythrocytes, SYBR Green DNA, 72 h; series mostly up to 28.7 µM
# How it was run: as §1
# [4] = measured here: PEO1 parental Z-AUC
# [5] = TFE3-RCC UOK109 viability, measured here: UOK109 Z-AUC
# [6] = TFE3-RCC viability, measured here: UOK124 Z-AUC
# [7] = TFE3-RCC viability, measured here: UOK145 Z-AUC
compound,measurement,setting,value
OC(CCN1CCCCC1)(c1ccccc1)C1CC2C=CC1C2 (stereo not given),Z-AUC,[1],-0.614 (inactive)
same,Z-AUC,[1]; [4],-0.36
same,Z-AUC,[1]; measured here: PEO4 Z-AUC,-0.607
same,z-score,[2]; [5],0.676
same,z-score,[2]; [6],0.56
same,z-score,[2]; [7],0.997
CCCCNc1cc(C(=O)O)cc(S(N)(=O)=O)c1Oc1ccccc1,Z-AUC,[1],-0.665 (inactive)
same,Z-AUC,[1]; [4],0.995
same,Z-AUC,[1]; measured here: PEO4 Z-AUC,0.519
same,z-score,[2]; [5],0.772
same,z-score,[2]; [6],0.679
same,z-score,[2]; [7],-1.8
same,"activity, negative = inhibition",[3]; parasite line A,-5.15% (inactive)
same,"activity, negative = inhibition",[3]; parasite line B,8.34% (inactive)
same,Potency,3D7,inactive
same,Potency,7G8,inactive
same,Potency,AA1029,inactive
same,Potency,AS120,inactive
O=C(C1CC1)N1CC[C@@H](Cn2c(-c3ccc(-c4ccc5occc5c4)cc3)nc3cnccc32)C1,Z-AUC,[1],0.419 (inactive)
same,Z-AUC,[1]; [4],0.824
same,Z-AUC,[1]; measured here: PEO4 Z-AUC,0.902
same,z-score,[2]; [5],0.57
same,z-score,[2]; [6],0.377
same,z-score,[2]; [7],0.609
CC(C)(C)OC(=O)CN(Cc1ccc(Cl)cc1)Cc1ccc([N+](=O)[O-])s1,Z-AUC,[1],0.709 (inactive)
same,Z-AUC,[1]; [4],0.527
same,Z-AUC,[1]; measured here: PEO4 Z-AUC,0.345
same,z-score,[2]; [5],0.406
same,z-score,[2]; [6],0.354
same,z-score,[2]; [7],0.158
O=C(O)CCc1ccc(NCc2cccc(Oc3ccccc3)c2)cc1,Z-AUC,[1],1.62 (inactive)
same,Z-AUC,[1]; [4],1.54
same,Z-AUC,[1]; measured here: PEO4 Z-AUC,1.47
same,z-score,[2]; [5],0.226
same,z-score,[2]; [6],0.797
same,z-score,[2]; [7],0.0253
Nc1ncnc2nc(-c3ccc(N4CCOCC4)nc3)cc(-c3cccc(Br)c3)c12,Z-AUC,[1],0.819 (inactive)
same,Z-AUC,[1]; [4],1.06
same,Z-AUC,[1]; measured here: PEO4 Z-AUC,0.514
NC(=O)c1ccc(I)c([N+](=O)[O-])c1,Z-AUC,[1],1.56 (inactive)
same,Z-AUC,[1]; [4],1.77
same,Z-AUC,[1]; measured here: PEO4 Z-AUC,1.61
same,z-score,[2]; [5],0.172
same,z-score,[2]; [6],0.616
same,z-score,[2]; [7],-0.107
O=C(O)[C@@H](c1ccc(OCc2ccc3ccccc3n2)cc1)C1CCCC1,Z-AUC,[1],1.02 (inactive)
same,Z-AUC,[1]; [4],0.403
same,Z-AUC,[1]; measured here: PEO4 Z-AUC,0.552
same,z-score,[2]; [5],0.431
same,z-score,[2]; [6],0.636
same,z-score,[2]; [7],0.202
C1COC(NC(C2CC2)C2CC2)=N1,Z-AUC,[1],-0.361 (inactive)
same,Z-AUC,[1]; [4],-0.558
same,Z-AUC,[1]; measured here: PEO4 Z-AUC,-0.616
same,z-score,[2]; [5],0.422
same,z-score,[2]; [6],0.218
same,z-score,[2]; [7],0.0437
same,Potency,[3]; parasite line A,7.94 µM (active)
same,Potency,3D7,inactive
same,Potency,7G8,12.6 µM (active)
same,Potency,AS120,12.6 µM (active)
O=c1ncn2nc(Sc3ccc(F)cc3F)ccc2c1-c1c(Cl)cccc1Cl,Z-AUC,[1],-0.105 (inactive)
same,Z-AUC,[1]; [4],0.606
same,Z-AUC,[1]; measured here: PEO4 Z-AUC,0.747
same,z-score,[2]; [5],0.124
same,z-score,[2]; [6],1.12
same,z-score,[2]; [7],1.1
CCc1cncnc1N1CCN(Cc2nc3ccc(C(F)(F)F)cc3[nH]2)CC1,Z-AUC,[1],-0.0922 (inactive)
same,Z-AUC,[1]; [4],-0.164
same,Z-AUC,[1]; measured here: PEO4 Z-AUC,0.451
